Assay results taken from PubChem BioAssay (NCI).
This is part of a sample that, as a whole, favours compounds with a hit. Of some 83,000 tested, about 20% had one in any assay.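 Activity criterion: percent growth below 10, measured after cells in 96-well plates were exposed to a single compound concentration for 48 hours.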 Activity calls are given as the source filed them.

Columns and labels:
Assay in all cases: NCI-60 one-dose screen, 48 h (100 = growth as untreated, 0 = no growth, -100 = all killed)
SK-MEL-2 melanoma = conditions: 10 µM unless noted
EKVX NSCLC = conditions: 10 µM unless noted
SN12C renal = conditions: 10 µM unless noted
UO-31 renal = conditions: 10 µM unless noted
TK-10 renal = conditions: 10 µM unless noted
ACHN renal = conditions: 10 µM unless noted
CAKI-1 renal = conditions: 10 µM unless noted
A498 renal = conditions: 10 µM unless noted
CCRF-CEM leukemia = conditions: 10 µM unless noted
MOLT-4 leukemia = conditions: 10 µM unless noted
SR leukemia = conditions: 10 µM unless noted
RPMI-8226 leukemia = conditions: 10 µM unless noted
OVCAR-8 ovarian = conditions: 10 µM unless noted
OVCAR-5 ovarian = conditions: 10 µM unless noted
OVCAR-4 ovarian = conditions: 10 µM
SK-OV-3 ovarian = conditions: 10 µM unless noted
IGROV1 ovarian = conditions: 10 µM unless noted
OVCAR-3 ovarian = conditions: 10 µM unless noted
HS 578T breast = conditions: 10 µM unless noted
NCI/ADR-RES ovarian = conditions: 10 µM unless noted

Measured: growth

Nc1nc(N)c2c(n1)NC(c1ccc(F)cc1)C1CCc3ccccc3C1=N2 (centres undefined)
active: SR leukemia 9.32%
inactive: SK-MEL-2 melanoma 97.7% | EKVX NSCLC 45.3% | SN12C renal 63.1% | UO-31 renal 59.7% | TK-10 renal 36.3% | ACHN renal 49.7% | CAKI-1 renal 44.8% | A498 renal 58.1% | CCRF-CEM leukemia 35.9% | MOLT-4 leukemia 19.9% | RPMI-8226 leukemia 42.3% | OVCAR-8 ovarian 70.4% | OVCAR-5 ovarian 110% | OVCAR-4 ovarian 36% | SK-OV-3 ovarian 63.9% | IGROV1 ovarian 83.6% | OVCAR-3 ovarian 48.2% | HS 578T breast 84.1% | NCI/ADR-RES ovarian 43.7%

Brc1ccc(-c2nnc3c4[nH]ccc4ncn23)cc1
inactive: SK-MEL-2 melanoma 92.2% | EKVX NSCLC 77.5% | SN12C renal 90.5% | UO-31 renal 58.6% | TK-10 renal 89.4% | ACHN renal 78.7% | CAKI-1 renal 87.3% | A498 renal 70.6% | CCRF-CEM leukemia 97.3% | MOLT-4 leukemia 77.2% | SR leukemia 82.1% | RPMI-8226 leukemia 84.4% | OVCAR-8 ovarian 95.3% | OVCAR-5 ovarian 113% | OVCAR-4 ovarian 91.1% | SK-OV-3 ovarian 93.2% | IGROV1 ovarian 69.6% | OVCAR-3 ovarian 85.7% | HS 578T breast 93.6%

C[C@@H](NC(=O)[C@@H](CC(=O)N1CCC(N2CCCCC2)CC1)N1C(=O)[C@@H](N2C(=O)OC[C@@H]2c2ccccc2)[C@H]1/C=C/c1cccc(Cl)c1)c1ccccc1
inactive: SK-MEL-2 melanoma 96.8% | EKVX NSCLC 66.5% | SN12C renal 84.4% | UO-31 renal 58.9% | TK-10 renal 78.9% | ACHN renal 91.6% | CAKI-1 renal 69.7% | A498 renal 84.6% | CCRF-CEM leukemia 50.1% | MOLT-4 leukemia 26.7% | RPMI-8226 leukemia 54.7% | OVCAR-8 ovarian 86.8% | OVCAR-5 ovarian 115% | OVCAR-4 ovarian 78.6% | SK-OV-3 ovarian 86.7% | IGROV1 ovarian 86% | OVCAR-3 ovarian 74.4% | HS 578T breast 63.2% | NCI/ADR-RES ovarian 98%
active: SR leukemia -22.4%

Cc1cc(C)nc(SCC(=O)Nc2cccc(N=Cc3ccccc3O)c2)n1
inactive: SK-MEL-2 melanoma 114% | EKVX NSCLC 97.9% | SN12C renal 96.5% | UO-31 renal 76.7% | TK-10 renal 106% | ACHN renal 99.2% | CAKI-1 renal 81.4% | A498 renal 82.5% | CCRF-CEM leukemia 88.6% | MOLT-4 leukemia 98.9% | SR leukemia 109% | RPMI-8226 leukemia 96.9% | OVCAR-8 ovarian 103% | OVCAR-5 ovarian 100% | OVCAR-4 ovarian 86.1% | SK-OV-3 ovarian 94.5% | IGROV1 ovarian 108% | OVCAR-3 ovarian 105% | HS 578T breast 97.2% | NCI/ADR-RES ovarian 100%

COCCCNc1nc(NC(=O)c2cc(OC)cc(OC)c2)cc(-c2cccnc2)n1
inactive: SK-MEL-2 melanoma 78.8% | EKVX NSCLC 105% | SN12C renal 95.3% | UO-31 renal 56.7% | TK-10 renal 86.7% | ACHN renal 98.2% | CAKI-1 renal 99.4% | A498 renal 67.7% | CCRF-CEM leukemia 91.7% | MOLT-4 leukemia 83.5% | SR leukemia 80.6% | RPMI-8226 leukemia 69.3% | OVCAR-8 ovarian 79.3% | OVCAR-5 ovarian 95.7% | OVCAR-4 ovarian 108% | SK-OV-3 ovarian 105% | IGROV1 ovarian 102% | OVCAR-3 ovarian 113% | HS 578T breast 95.3% | NCI/ADR-RES ovarian 83.5%

COc1cc2c(=O)[nH]c3cc([N+](=O)[O-])ccc3c2cc1[N+](=O)[O-]
active: A498 renal -2.09% | MOLT-4 leukemia 9.72%
inactive: SK-MEL-2 melanoma 86.1% | EKVX NSCLC 48.3% | SN12C renal 52.6% | UO-31 renal 19.6% | TK-10 renal 52.1% | ACHN renal 21.8% | CAKI-1 renal 45.7% | CCRF-CEM leukemia 46.5% | SR leukemia 32.2% | RPMI-8226 leukemia 57.2% | OVCAR-8 ovarian 45.9% | OVCAR-5 ovarian 74.1% | OVCAR-4 ovarian 54.1% | SK-OV-3 ovarian 77.4% | IGROV1 ovarian 41.5% | OVCAR-3 ovarian 63.7% | HS 578T breast 66.6% | NCI/ADR-RES ovarian 48.7%

CC(C)C1=NOC(=O)C1=Cc1cn(-c2ccccc2)nc1-c1ccc(Br)cc1
inactive: SK-MEL-2 melanoma 87% | EKVX NSCLC 93.3% | SN12C renal 84.8% | UO-31 renal 67.9% | TK-10 renal 91.5% | ACHN renal 81.5% | CAKI-1 renal 62.9% | A498 renal 57% | OVCAR-8 ovarian 80.8% | OVCAR-5 ovarian 100% | OVCAR-4 ovarian 98.8% | SK-OV-3 ovarian 99.9% | IGROV1 ovarian 72.5% | OVCAR-3 ovarian 85.4% | HS 578T breast 70.4% | NCI/ADR-RES ovarian 101%
active: CCRF-CEM leukemia 2.56% | MOLT-4 leukemia -15.7% | SR leukemia -23.1% | RPMI-8226 leukemia -29.6%

CC(C)c1ccc(C(=O)Nc2sc3c(c2C#N)CCC(=O)C3)cc1
inactive: A498 renal 24.6% | OVCAR-8 ovarian 13.7% | OVCAR-5 ovarian 11.1% | SK-OV-3 ovarian 20.8% | IGROV1 ovarian 18.4% | HS 578T breast 25.4%
active: SK-MEL-2 melanoma -20.1% | EKVX NSCLC 7.96% | SN12C renal 4.66% | UO-31 renal -97% | TK-10 renal 0.974% | ACHN renal -90.5% | CAKI-1 renal -44.3% | CCRF-CEM leukemia 1.37% | MOLT-4 leukemia 0.0788% | SR leukemia -11.7% | RPMI-8226 leukemia -35.2% | OVCAR-4 ovarian -78% | OVCAR-3 ovarian -33.4% | NCI/ADR-RES ovarian 3.12%

O=C(CCN1CCCCC1)c1ccc2ccccc2c1
inactive: SK-MEL-2 melanoma 102% | EKVX NSCLC 112% | SN12C renal 96.7% | UO-31 renal 77.1% | TK-10 renal 94.5% | ACHN renal 116% | CAKI-1 renal 98.1% | A498 renal 93.5% | CCRF-CEM leukemia 92.3% | MOLT-4 leukemia 108% | SR leukemia 103% | RPMI-8226 leukemia 77.5% | OVCAR-8 ovarian 99.9% | OVCAR-5 ovarian 117% | OVCAR-4 ovarian 114% | SK-OV-3 ovarian 105% | IGROV1 ovarian 104% | OVCAR-3 ovarian 98.6% | HS 578T breast 104% | NCI/ADR-RES ovarian 109%

CCN(CC)c1ccc(/C=C/c2ccc3cc(C)ccc3[n+]2CC)cc1
active: SK-MEL-2 melanoma -32.3% | UO-31 renal 5.46% | TK-10 renal -4.22% | ACHN renal 0.905% | A498 renal 5.43% | CCRF-CEM leukemia 6.14% | MOLT-4 leukemia -15.3% | SR leukemia -17.6% | RPMI-8226 leukemia -8.91% | OVCAR-8 ovarian 2.3% | SK-OV-3 ovarian -11.6%
inactive: EKVX NSCLC 11.8% | SN12C renal 14.2% | CAKI-1 renal 15.7% | OVCAR-5 ovarian 26.8% | OVCAR-4 ovarian 21.2% | IGROV1 ovarian 26.5% | OVCAR-3 ovarian 14.9% | HS 578T breast 46.5% | NCI/ADR-RES ovarian 45.7%

Cc1cc(C)c(O)c(CNCCCNCc2cc(C)cc(C)c2O)c1
active: SR leukemia -30.5%
inactive: SK-MEL-2 melanoma 88.5% | EKVX NSCLC 75% | SN12C renal 73.4% | UO-31 renal 28.2% | TK-10 renal 77% | ACHN renal 73.6% | CAKI-1 renal 62.1% | A498 renal 47% | CCRF-CEM leukemia 68.4% | MOLT-4 leukemia 67.5% | RPMI-8226 leukemia 28.5% | OVCAR-8 ovarian 82.2% | OVCAR-5 ovarian 74.6% | OVCAR-4 ovarian 88.3% | SK-OV-3 ovarian 89.3% | IGROV1 ovarian 62% | OVCAR-3 ovarian 77% | HS 578T breast 11.2% | NCI/ADR-RES ovarian 72.5%

O=C(NCc1ccc(Cn2c(=O)sn(-c3ccccc3)c2=O)cc1)OCc1ccc2c(Br)cc(Br)c(O)c2n1
inactive: SK-OV-3 ovarian 55.2%
active: SK-MEL-2 melanoma -52.4% | EKVX NSCLC -92.3% | SN12C renal -61.4% | UO-31 renal -100% | TK-10 renal -90.5% | ACHN renal -100% | CAKI-1 renal -74.9% | A498 renal -41.6% | CCRF-CEM leukemia 4.61% | MOLT-4 leukemia 2% | SR leukemia 4.62% | RPMI-8226 leukemia -17.7% | OVCAR-8 ovarian 0.865% | OVCAR-5 ovarian -62.7% | OVCAR-4 ovarian -52.9% | IGROV1 ovarian -80.4% | OVCAR-3 ovarian -90.9% | HS 578T breast -1.98% | NCI/ADR-RES ovarian -1.25%

CCOC(=O)C(=Cc1ccccc1[N+](=O)[O-])C(=O)OCC
active: CCRF-CEM leukemia 2.19% | SR leukemia -10% | OVCAR-5 ovarian -31.5% | OVCAR-3 ovarian -20.7% | NCI/ADR-RES ovarian -29.4%
inactive: SK-MEL-2 melanoma 12% | EKVX NSCLC 68.6% | SN12C renal 24.5% | UO-31 renal 41.5% | TK-10 renal 22.1% | ACHN renal 16.9% | CAKI-1 renal 24.1% | A498 renal 122% | MOLT-4 leukemia 11.1% | RPMI-8226 leukemia 10.7% | OVCAR-8 ovarian 12.2% | OVCAR-4 ovarian 24.7% | SK-OV-3 ovarian 62.4% | IGROV1 ovarian 37.8% | HS 578T breast 47.2%

Nc1ccc2c(c1)Cc1cc(NC(=O)C(F)(F)F)ccc1-2
inactive: SK-MEL-2 melanoma 98.6% | EKVX NSCLC 79.9% | SN12C renal 97.6% | UO-31 renal 75.7% | TK-10 renal 106% | ACHN renal 104% | CAKI-1 renal 96.3% | A498 renal 84.6% | CCRF-CEM leukemia 86.3% | MOLT-4 leukemia 109% | SR leukemia 101% | RPMI-8226 leukemia 88.3% | OVCAR-8 ovarian 102% | OVCAR-5 ovarian 114% | OVCAR-4 ovarian 109% | SK-OV-3 ovarian 89.8% | IGROV1 ovarian 114% | OVCAR-3 ovarian 99.5% | HS 578T breast 119% | NCI/ADR-RES ovarian 104%

O=C1COCCN1c1ccc(NCc2cn(Cc3ccc(F)cc3)c3ccccc23)cc1
inactive: SK-MEL-2 melanoma 56.7% | EKVX NSCLC 91% | SN12C renal 64.3% | UO-31 renal 40.6% | ACHN renal 61.6% | CCRF-CEM leukemia 92.9% | MOLT-4 leukemia 102% | SR leukemia 94.4% | RPMI-8226 leukemia 41.7% | OVCAR-8 ovarian 70.5% | SK-OV-3 ovarian 20.3% | HS 578T breast 72% | NCI/ADR-RES ovarian 72.1%
active: TK-10 renal -32.3% | CAKI-1 renal -37.8% | A498 renal -91.7% | OVCAR-5 ovarian -40.3% | OVCAR-4 ovarian -6.07% | IGROV1 ovarian -18.9% | OVCAR-3 ovarian 3.96%

CCOC(=O)CC(c1ccccc1)C(C#N)c1ccccc1 (centres undefined)
inactive: SK-MEL-2 melanoma 106% | EKVX NSCLC 87.5% | SN12C renal 109% | UO-31 renal 84% | TK-10 renal 101% | ACHN renal 103% | CAKI-1 renal 87.1% | A498 renal 91.3% | CCRF-CEM leukemia 98.9% | MOLT-4 leukemia 88.8% | SR leukemia 97.3% | RPMI-8226 leukemia 91.3% | OVCAR-8 ovarian 99.2% | OVCAR-5 ovarian 110% | OVCAR-4 ovarian 98.7% | SK-OV-3 ovarian 95.1% | IGROV1 ovarian 108% | OVCAR-3 ovarian 98.9% | HS 578T breast 89.4% | NCI/ADR-RES ovarian 109%
